Results on six compounds are retold here after PubChem BioAssay (NCATS).

In assay [1] the target is Lysosomal acid glucosylceramidase (Homo sapiens) (UniProt P04062). The assay is described as follows: Glucocerebrosidase-p2 (AID 348; in the data active means potency below about 10 µM; further: potency means the concentration at half of the fitted maximal effect). To be noted: purified GBA, blue fluorogenic substrate, 40 min. The method, boiled down: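 Compounds titrated from 0.6 nM upwards against 0.2 nM enzyme in pH 5.9 citric acid/KH2PO4, taurocholate, tween-20; blue fluorogenic substrate 80 uM, 40 min room temperature, stopped and read Ex 365/Em 440 for AC50.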

Assay [2] in a line: AP1 Signaling Pathway (AID 357; active means well fitted curve in either direction with a large enough effect, not every such curve was filed as active;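 further: ME-180 reporter cells stimulated with EGF at its EC50 level; on the % scale 0 is the no-effect control and ±100 the full control effect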). Conditions: ME-180 AP-1-bla reporter, EGF-induced, beta-lactamase ratio, 5 h; at 7.69 µM (top of the series) unless noted. In outline: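 Beta-lactamase reporter under AP-1 response element, ME-180 background. Stimulus: EC50 EGF. Compound exposure 5 h, 37 °C. Detection: CCF4, 2.5 h RT, 460/530 nm. Values: AC50 from titration.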
Assay [3] can be described thus: NFAT Signaling Pathway (AID 444; active means well fitted curve in either direction with a large enough effect, not every such curve was filed as active;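 further: carbachol stimulus at about its EC50 of 1 µM final; on the % scale 0 is the no-effect control and ±100 the full control effect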). Conditions: Jurkat NFAT-bla M1, carbachol, beta-lactamase ratio, 5 h; at 7.69 µM (top of the series) unless noted. The method, boiled down:
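Jurkat cells carrying an NFAT-driven β-lactamase reporter and co-transfected muscarinic M1 receptor were treated with compound plus carbachol (1 uM final, an EC50 level) for 5 h at 37 °C. CCF4 loading followed for 1 h at RT; 460/530 nm ratio gave %activity.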

Assay [4] can be described thus: Stat Signaling Pathway (AID 446; active means well fitted curve in either direction with a large enough effect, not every such curve was filed as active;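 further: ME-180 cervical cancer cells given 40 pM IL-6 alongside compound; SIE-controlled beta-lactamase reporter measured as 460/530 nm FRET emission ratio; on the % scale 0 is the no-effect control and ±100 the full control effect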). To be noted: ME-180 (cervical carcinoma) SIE beta-lactamase reporter, IL-6 stimulated, 5 h; at 7.69 µM (top of the series) unless noted. In outline:
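IL-6/STAT signaling read in ME-180 cells via an SIE beta-lactamase reporter. Stimulus was 40 pM IL-6 (its AC50) for 5 hrs, so both activation and inhibition register.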

For assay [5], the target named is Glucocorticoid receptor (Homo sapiens) (UniProt P04150). The assay is described as follows: GR-GFP Redistribution (AID 450;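 active means compounds whose dose series gives a full or clear partial fitted curve of increased nuclear translocation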; further: potency means the concentration at half of the fitted maximal effect). To be noted: U2OS GR-GFP nuclear translocation, laser cytometry, 2 h.
For assay [6] the target is unchanged. Put plainly: GR-EFC Redistribution (AID 451; calls by dose curve; further: potency means the concentration at half of the fitted maximal effect). Conditions: CHO-K1 GR-EFC translocation, beta-gal luminescence, 2 h. In outline:
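CHO-K1 cells stably expressing nuclear-localized β-gal enzyme acceptor and GR fused C-terminally to the enzyme donor fragment; ligand-driven nuclear translocation restores β-gal by complementation. Compounds titrated up to 46 uM final, 2 h at 37 °C; luminescence read.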

The target in assay [7] is Mitogen-activated protein kinase 10 (Mus musculus) (UniProt Q61831). Put plainly: JNK3 AlphaScreen Assay (AID 530; active means well fitted curve in either direction with a large enough effect, not every such curve was filed as active;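 further: kinase came from lysate of stimulated human HepG2 cells; on the % scale 0 is the no-effect control and ±100 the full control effect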). To be noted: JNK3 lysate, c-Jun phosphorylation; series mostly up to 57.1 µM. The method, boiled down: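 JNK3 came from HepG2 lysates pre-activated with IL-1beta and TNF-alpha and phosphorylated biotinylated GST-cJun (1-79) at 10 uM ATP, pH 7.6, room temperature. Compounds were titrated. AlphaScreen signal used anti-phospho-cJun (Ser73) antibody.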
For orientation: In Alpha technology, singlet oxygen from a donor bead excites a nearby acceptor bead.

Assay [8] in a line: qHTS Assay for Lipid Storage Modulators (AID 1519; calls by dose curve). Conditions: Drosophila S3 cells, BODIPY lipid droplet/cell ratio, laser cytometry, cells loaded with oleic acid; for activity change, negative = inhibition: at 57.5 µM (top of the series). In outline:
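Cells seeded at 5,000 per well were treated with compounds over a concentration series and loaded with oleic acid (400 uM, as added). Lipid droplet fluorescence (488 nm excitation, 500-530 nm channel) was read by laser-scanning cytometry and normalized to 20 uM Triacsin C.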

Assay [9] addresses Dual specificity protein kinase CLK4 (Homo sapiens) (UniProt Q9HAZ1). The assay is described as follows: qHTS Assay for Inhibitors of CDC-like Kinase 4 (ADP-FP Assay) (AID 1795). Further: nearly all actives have a fitted effect of over 60% in size. Further: potency means the concentration at half of the fitted maximal effect. To be noted: Transcreener ADP fluorescence polarization; series mostly up to 50 µM. The method, boiled down:
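Inhibition of ADP formation by 6.25 nM Clk4 is measured using 1 uM ATP and 100 uM RS repeat peptide over one hour. Produced ADP displaces a fluorescent tracer from antibody, lowering polarization.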

For assay [10], the target named is Ubiquitin carboxyl-terminal hydrolase 1 (Homo sapiens) (UniProt O94782). The assay is described as follows: Inhibitors of USP1/UAF1: Pilot qHTS (AID 504865).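 Further: rhodamine fluorescence freed from ubiquitin-rhodamine substrate followed over time; top concentration of the series differs between compounds; on the % scale 0 is the no-effect control and ±100 the full control effect; nearly all actives have a fitted effect of over 35% in size.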 To be noted: purified USP1/UAF1, Ub-rhodamine cleavage fluorescence; series mostly up to 54.9 µM. The method, boiled down: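 Kinetic fluorescence assay: 1nM USP1/UAF1, 15 min compound preincubation, then 150nM Ub-Rho; 480/540 nm.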

A short description of assay [11]: Primary qHTS for small molecule stabilizers of the endoplasmic reticulum resident proteome: Secreted ER Calcium Modulated Protein (SERCaMP) assay (AID 1508630). Further: on the % scale 0 is the no-effect control and ±100 the full control effect. To be noted: SH-SY5Y GLuc-SERCaMP (Gaussia luciferase released on ER calcium loss) secretion, thapsigargin, luminescence; series mostly up to 38.4 µM. In outline:
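GLuc-SERCaMP-expressing SH-SY5Y cells, pretreated 16 h with compound, are challenged with thapsigargin to empty ER calcium stores; after 4 h, coelenterazine is added directly to the medium and luminescence is imaged.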
(In qHTS, concentration-response curves come from the screen itself.)

For assay [12], the target named is Cytochrome P450 1A2 (Homo sapiens) (UniProt P05177). Put plainly: p450-cyp1a2 (AID 410; calls by dose curve; further: potency means the concentration at half of the fitted maximal effect). To be noted: recombinant CYP1A2, luciferin-ME demethylation, luminescence; series mostly up to 57 µM. In outline: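 Human CYP1A2 (20nM) demethylated Luciferin-ME at its Km (100uM) in 100mM KPO4. After 10 min compound preincubation, NADPH regeneration ran the reaction 60 min at room temperature. Luciferin was read by luminescence, normalized to 57 uM furafylline.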

Assay [13] has as its target 3',5'-cyclic-AMP phosphodiesterase 4B (Homo sapiens) (UniProt Q07343). Put plainly: qHTS Assay for Inhibitors of PDE-IV (AID 607; active means well fitted activation curve with a large enough effect in the main read-out, with a control signal flat, not every such curve was filed as active; further: % of control where 0% means no effect). To be noted: HEK293 ACTOne CNG channel cells, membrane potential fluorescence; series mostly up to 22.9 µM. In outline: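 Live HEK293 cells with a modified cyclic nucleotide-gated (CNG) channel report intracellular cAMP via membrane-potential dye fluorescence (ex 535/em 590 nm). Endogenous PDE-IV was targeted. Compounds were tested at up to 22.9 uM final; RO 20-1724 100 uM served as control.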

Assay [14] deals with Cytochrome P450 3A4 (Homo sapiens) (UniProt P08684). Put plainly: qHTS Assay for Inhibitors and Substrates of Cytochrome P450 3A4 (AID 884). Further: potency means the concentration at half of the fitted maximal effect; nearly all actives have a fitted effect of over 50% in size. To be noted: recombinant CYP3A4, Luciferin-PPXE luminescence; series mostly up to 57.1 µM. In outline: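 20 nM human CYP3A4 with 25 uM Luciferin-PPXE (at KM) in 200 mM KPO4, preincubated 10 min with compound; NADPH regeneration started a 60 min RT reaction. Luciferin detected by luminescence, normalized to 57 uM ketoconazole as full inhibition.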

Assay [15] has the same target. Put plainly: qHTS Assay for Activators of Cytochrome P450 3A4 (AID 885). Further: nearly all actives have a fitted effect of over 65% in size. Conditions: recombinant CYP3A4, Luciferin-PPXE luminescence, 60 min; series mostly up to 57.1 µM. In outline:
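Quantitative HTS format: compounds preincubated with 20nM human CYP3A4 and Luciferin-PPXE substrate at KM, reaction started by NADPH regeneration, stopped after 60 min, luciferase luminescence read 20 min later.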

The target in assay [16] is Cytochrome P450 2C19 (Homo sapiens) (UniProt P33261). The assay is described as follows: qHTS Assay for Inhibitors and Substrates of Cytochrome P450 2C19 (AID 899). Further: potency means the concentration at half of the fitted maximal effect; nearly all actives have a fitted effect of over 60% in size. To be noted: recombinant CYP2C19, luciferin-H EGE luminescence; series mostly up to 57.1 µM. In outline: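 Human CYP2C19 (5nM) with Luciferin-H EGE at 10uM (its KM) in 50mM KPO4 was preincubated with compound for 10 min at 37C. NADPH regeneration started a 60 min 37C reaction. Luciferin was read by luminescence, normalized to 57uM ketoconazole.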

The target of assay [17] is Dual specificity protein kinase CLK4 (Homo sapiens) (UniProt Q9HAZ1). The assay is described as follows: qHTS Assay for Inhibitors of CDC-like Kinase 4 (ADP-Glo Assay) (AID 1771). Further: potency means the concentration at half of the fitted maximal effect; nearly all actives have a fitted effect of over 70% in size. To be noted: recombinant CLK4, ADP-Glo luminescence; series mostly up to 80 µM. In outline:
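Clk4 (25 nM) was incubated 1 hr at room temperature with 100 uM RS repeat peptide and 1 uM ATP in buffer with 2 mM MgCl2, 0.5 mM EGTA, 2.5 mM DTT. ADP formed was quantified by ADP-Glo luminescence.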

[18] abbreviates: measured here: cell count channel max response.
Setting [19] is: measured here: lipid channel max response.

Results filed as inconclusive are left out. The source made the active and inactive calls. Unless noted, the call rests on the fitted dose curve; in most records, active means well fitted curve in the direction sought with a large enough effect; inconclusive means small, poorly fitted or top-dose-only effect, or another doubt; inactive means no such curve, though single readings can be large; an effect the other way counts as inactive or inconclusive.

Dual specificity protein kinase CLK4 (Homo sapiens), sequence (Q9HAZ1 whole entry, looked up): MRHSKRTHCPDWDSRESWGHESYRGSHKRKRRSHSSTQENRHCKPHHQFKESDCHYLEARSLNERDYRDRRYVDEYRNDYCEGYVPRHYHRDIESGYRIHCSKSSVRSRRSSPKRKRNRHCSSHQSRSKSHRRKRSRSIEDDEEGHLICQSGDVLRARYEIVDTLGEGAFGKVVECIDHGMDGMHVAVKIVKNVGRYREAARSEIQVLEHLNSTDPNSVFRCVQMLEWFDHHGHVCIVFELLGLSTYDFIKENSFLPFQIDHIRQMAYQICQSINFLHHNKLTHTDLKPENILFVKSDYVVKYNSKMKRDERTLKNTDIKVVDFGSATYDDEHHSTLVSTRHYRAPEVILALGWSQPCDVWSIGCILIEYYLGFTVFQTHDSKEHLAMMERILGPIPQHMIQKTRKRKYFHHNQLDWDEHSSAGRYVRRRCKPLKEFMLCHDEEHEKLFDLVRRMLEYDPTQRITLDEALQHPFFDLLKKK
3',5'-cyclic-AMP phosphodiesterase 4B (Homo sapiens), sequence (Q07343 whole entry, looked up): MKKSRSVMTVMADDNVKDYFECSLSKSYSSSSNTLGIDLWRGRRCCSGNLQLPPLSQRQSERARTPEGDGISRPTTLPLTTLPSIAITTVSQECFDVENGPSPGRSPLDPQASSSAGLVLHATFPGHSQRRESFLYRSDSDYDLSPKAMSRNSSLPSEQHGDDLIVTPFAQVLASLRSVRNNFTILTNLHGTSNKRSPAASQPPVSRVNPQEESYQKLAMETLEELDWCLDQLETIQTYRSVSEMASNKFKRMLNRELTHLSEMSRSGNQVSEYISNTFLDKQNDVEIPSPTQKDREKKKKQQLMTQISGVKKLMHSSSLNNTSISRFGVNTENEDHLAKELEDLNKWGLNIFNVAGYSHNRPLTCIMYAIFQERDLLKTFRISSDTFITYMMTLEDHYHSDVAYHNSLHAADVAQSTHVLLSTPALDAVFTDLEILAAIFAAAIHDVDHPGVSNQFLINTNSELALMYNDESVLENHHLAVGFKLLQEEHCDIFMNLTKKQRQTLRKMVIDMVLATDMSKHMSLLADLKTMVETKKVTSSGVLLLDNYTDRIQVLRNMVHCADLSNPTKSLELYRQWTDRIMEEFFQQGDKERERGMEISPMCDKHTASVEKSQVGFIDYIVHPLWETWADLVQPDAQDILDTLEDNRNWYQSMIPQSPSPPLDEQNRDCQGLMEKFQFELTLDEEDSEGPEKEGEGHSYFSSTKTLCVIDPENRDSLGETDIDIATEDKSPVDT
Cytochrome P450 1A2 (Homo sapiens), sequence (P05177 whole entry, looked up): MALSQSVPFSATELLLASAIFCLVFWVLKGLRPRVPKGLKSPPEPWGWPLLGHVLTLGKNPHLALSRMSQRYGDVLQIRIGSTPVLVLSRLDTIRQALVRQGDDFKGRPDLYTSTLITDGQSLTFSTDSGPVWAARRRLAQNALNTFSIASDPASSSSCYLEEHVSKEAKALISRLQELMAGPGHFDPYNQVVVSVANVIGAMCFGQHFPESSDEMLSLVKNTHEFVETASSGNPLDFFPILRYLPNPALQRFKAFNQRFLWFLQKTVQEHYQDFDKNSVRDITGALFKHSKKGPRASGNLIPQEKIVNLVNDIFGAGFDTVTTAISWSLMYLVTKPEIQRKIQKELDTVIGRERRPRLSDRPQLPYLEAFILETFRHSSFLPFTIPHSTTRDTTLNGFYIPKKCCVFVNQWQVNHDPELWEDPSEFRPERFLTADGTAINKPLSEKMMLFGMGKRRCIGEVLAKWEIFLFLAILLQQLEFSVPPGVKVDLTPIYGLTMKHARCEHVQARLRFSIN
Lysosomal acid glucosylceramidase (Homo sapiens), sequence (P04062 whole entry, looked up): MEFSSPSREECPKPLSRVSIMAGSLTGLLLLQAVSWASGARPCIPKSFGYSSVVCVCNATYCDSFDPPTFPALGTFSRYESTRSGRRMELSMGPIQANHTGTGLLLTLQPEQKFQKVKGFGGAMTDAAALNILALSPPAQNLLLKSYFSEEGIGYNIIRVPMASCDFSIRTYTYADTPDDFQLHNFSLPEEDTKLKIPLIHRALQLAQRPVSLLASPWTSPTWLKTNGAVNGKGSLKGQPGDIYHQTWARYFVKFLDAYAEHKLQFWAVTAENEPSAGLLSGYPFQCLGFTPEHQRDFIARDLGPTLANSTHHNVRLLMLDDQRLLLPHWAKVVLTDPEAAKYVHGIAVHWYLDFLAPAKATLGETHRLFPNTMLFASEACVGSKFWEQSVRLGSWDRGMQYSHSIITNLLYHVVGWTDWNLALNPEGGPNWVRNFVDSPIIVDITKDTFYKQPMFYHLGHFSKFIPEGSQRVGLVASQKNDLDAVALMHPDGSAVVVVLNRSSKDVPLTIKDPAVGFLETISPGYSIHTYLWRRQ
Glucocorticoid receptor (Homo sapiens), sequence (P04150 whole entry, looked up): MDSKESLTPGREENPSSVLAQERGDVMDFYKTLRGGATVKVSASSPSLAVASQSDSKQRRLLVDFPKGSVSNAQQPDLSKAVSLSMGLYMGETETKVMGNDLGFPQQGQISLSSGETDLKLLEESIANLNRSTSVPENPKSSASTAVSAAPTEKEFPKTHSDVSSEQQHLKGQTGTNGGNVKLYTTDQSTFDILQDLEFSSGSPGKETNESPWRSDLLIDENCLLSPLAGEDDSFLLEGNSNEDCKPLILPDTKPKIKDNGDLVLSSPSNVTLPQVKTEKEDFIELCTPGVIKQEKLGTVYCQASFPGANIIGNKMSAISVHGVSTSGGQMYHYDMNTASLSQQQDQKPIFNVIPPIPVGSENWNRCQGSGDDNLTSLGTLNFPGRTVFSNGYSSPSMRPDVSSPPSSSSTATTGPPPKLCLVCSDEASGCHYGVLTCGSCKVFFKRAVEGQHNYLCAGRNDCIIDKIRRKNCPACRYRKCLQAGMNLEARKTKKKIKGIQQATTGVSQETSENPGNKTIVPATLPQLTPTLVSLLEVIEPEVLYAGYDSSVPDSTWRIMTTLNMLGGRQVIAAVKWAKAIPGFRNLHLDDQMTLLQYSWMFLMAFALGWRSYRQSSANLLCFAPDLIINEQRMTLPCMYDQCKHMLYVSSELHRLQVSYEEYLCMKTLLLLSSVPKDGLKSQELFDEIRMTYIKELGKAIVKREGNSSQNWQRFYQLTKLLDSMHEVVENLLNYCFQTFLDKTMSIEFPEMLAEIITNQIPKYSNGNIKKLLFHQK
Cytochrome P450 3A4 (Homo sapiens), sequence (P08684 whole entry, looked up): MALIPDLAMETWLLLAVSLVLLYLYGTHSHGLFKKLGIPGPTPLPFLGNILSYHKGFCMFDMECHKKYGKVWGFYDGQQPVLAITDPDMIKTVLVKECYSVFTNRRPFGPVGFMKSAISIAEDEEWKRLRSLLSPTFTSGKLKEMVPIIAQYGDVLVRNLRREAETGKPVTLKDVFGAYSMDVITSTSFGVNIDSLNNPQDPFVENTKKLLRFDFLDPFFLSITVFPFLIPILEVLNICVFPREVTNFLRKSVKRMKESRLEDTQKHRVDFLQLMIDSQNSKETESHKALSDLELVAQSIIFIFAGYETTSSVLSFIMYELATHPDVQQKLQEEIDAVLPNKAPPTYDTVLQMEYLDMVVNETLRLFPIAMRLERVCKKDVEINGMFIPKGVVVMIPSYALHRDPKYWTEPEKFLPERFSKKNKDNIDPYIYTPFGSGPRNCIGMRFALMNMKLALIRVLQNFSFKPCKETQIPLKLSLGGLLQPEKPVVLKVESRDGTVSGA
Ubiquitin carboxyl-terminal hydrolase 1 (Homo sapiens), sequence (O94782 whole entry, looked up): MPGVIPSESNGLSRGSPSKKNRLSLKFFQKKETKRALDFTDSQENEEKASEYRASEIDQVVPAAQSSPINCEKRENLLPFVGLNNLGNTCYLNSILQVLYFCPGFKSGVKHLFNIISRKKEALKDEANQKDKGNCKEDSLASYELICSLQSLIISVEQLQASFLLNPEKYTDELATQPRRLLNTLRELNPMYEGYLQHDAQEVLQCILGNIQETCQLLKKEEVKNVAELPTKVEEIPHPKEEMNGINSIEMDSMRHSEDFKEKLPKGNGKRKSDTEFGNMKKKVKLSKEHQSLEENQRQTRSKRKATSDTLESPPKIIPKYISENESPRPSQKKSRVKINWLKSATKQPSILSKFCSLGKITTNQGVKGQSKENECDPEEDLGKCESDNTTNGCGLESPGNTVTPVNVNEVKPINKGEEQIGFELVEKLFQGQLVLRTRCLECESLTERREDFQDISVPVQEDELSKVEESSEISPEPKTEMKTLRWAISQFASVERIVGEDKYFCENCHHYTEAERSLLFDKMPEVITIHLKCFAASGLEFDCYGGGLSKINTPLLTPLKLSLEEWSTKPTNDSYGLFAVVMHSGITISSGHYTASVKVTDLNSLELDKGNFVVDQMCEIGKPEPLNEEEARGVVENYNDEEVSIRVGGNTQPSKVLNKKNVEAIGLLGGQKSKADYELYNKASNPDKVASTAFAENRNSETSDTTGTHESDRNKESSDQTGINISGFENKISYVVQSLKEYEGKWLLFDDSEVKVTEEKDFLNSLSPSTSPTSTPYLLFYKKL
Cytochrome P450 2C19 (Homo sapiens), sequence (P33261 whole entry, looked up): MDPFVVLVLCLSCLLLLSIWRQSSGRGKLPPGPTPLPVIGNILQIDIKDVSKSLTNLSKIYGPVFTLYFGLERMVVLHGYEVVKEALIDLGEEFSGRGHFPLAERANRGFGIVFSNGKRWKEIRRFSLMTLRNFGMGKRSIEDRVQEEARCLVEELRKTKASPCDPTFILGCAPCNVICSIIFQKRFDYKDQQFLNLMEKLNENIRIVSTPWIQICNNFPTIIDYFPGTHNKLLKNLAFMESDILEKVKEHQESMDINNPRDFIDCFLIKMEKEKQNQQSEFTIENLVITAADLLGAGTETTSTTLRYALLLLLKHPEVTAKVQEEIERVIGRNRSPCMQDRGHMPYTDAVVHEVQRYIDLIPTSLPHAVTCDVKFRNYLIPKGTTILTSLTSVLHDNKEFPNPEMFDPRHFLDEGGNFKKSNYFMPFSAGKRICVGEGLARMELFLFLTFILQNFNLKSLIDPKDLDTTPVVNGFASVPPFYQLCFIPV

Turning to `CNc1ncnc2ccc(-c3ccccc3C)cc12`, the Potency in assay [1] was > 11.4 µM (inactive); in assay [5], > 46 µM (inactive); in assay [6], > 46 µM (inactive); in assay [9], 8.91 µM (active). In addition, the results for the activity change, negative = inhibition in assay [2], in [3] and in assay [8] were -4.22% (inactive), 3.06% (inactive) and -7.2% (inactive), respectively. Further, the activity, negative = inhibition in assay [4] was -3.66% (inactive). Also, in assay [7], the compound was called inactive. The max response was -12.3% in assay [8] (setting [18]) and -15.2% in assay [8] (setting [19]). The Potency entry in [10] and in assay [11] was “inactive” throughout.

On to `COc1ccc2[nH]cc(CCNc3ncncc3-c3c(C)noc3C)c2c1`, for which the Potency is > 11.4 µM (inactive) in assay [1]; 12.6 µM (active) in [12]; > 46 µM (inactive) in assay [5]; > 46 µM (inactive) in assay [6]; 0.794 µM (active) in assay [14]; 3.16 µM (active) in assay [16]. Also, the values for the activity change, negative = inhibition in assay [2], in [3] and in assay [8] were -11.4% (inactive), -0.0502% (inactive) and 7.61% (inactive), respectively. Besides, the activity, negative = inhibition in [4] was -10.2% (inactive). In addition, in assay [7], the result was inactive. The Potency entry in [13], in assay [15], in [9], in assay [10] and in assay [11] was “inactive” in each case. In addition, the figures for the max response in [8] (setting [18]) and in assay [8] (setting [19]) were 11.1% and 18.3%, respectively.

In the case of `Cc1noc(C)c1-c1ccc2ncnc(NC3CCNCC3)c2c1`, the Potency in assay [1] was > 11.4 µM (inactive); in assay [12] it was 31.6 µM (active); in assay [5] it was > 46 µM (inactive); in assay [6] it was > 46 µM (inactive); in [17], 25.1 µM (active). In addition, the figures for the activity change, negative = inhibition in assay [2] and in assay [8] were 17.3% (inactive) and 2.83% (inactive), respectively. Further, in assay [4], the activity, negative = inhibition was 10.3% (inactive). Moreover, the compound was classed as inactive in [7]. The Potency result in assay [13], in assay [10] and in [11] was “inactive” throughout. In addition, the max response in assay [8] (setting [18]) turned out to be 3.61%; in [8] (setting [19]), 2.68%.

`Cc1nc2cnc(Nc3ccccc3)nc2n(C2CC2)c1=O`: the Potency in [1] is > 11.4 µM (inactive); in [12] it was 1 µM (active); in assay [6], > 46 µM (inactive); in [17], 6.31 µM (active). For the same compound, the activity change, negative = inhibition in assay [2] was -25.6% (inactive); in [3], 1.3% (inactive); in [8], -15.4% (inactive). Besides, the activity, negative = inhibition in [4] was -10.8% (inactive). Further, in assay [7], the result was inactive. The Potency entry in assay [13], in assay [10] and in assay [11] was “inactive” in each case. In addition, the max response is -13.6% in assay [8] (setting [18]) and -28.8% in [8] (setting [19]).

Regarding `CS(=O)(=O)Nc1cccc(-c2cncnc2Nc2ccc(F)cc2)c1`, the activity change, negative = inhibition is -19.4% (inactive) in [2], 26% (inactive) in assay [3] and 8.07% (inactive) in assay [8]. For the same compound, the Potency was 5.01 µM (active) in [12], > 46 µM (inactive) in [6], 0.316 µM (active) in [14] and 31.6 µM (active) in assay [17]. Besides, the activity, negative = inhibition in [4] was 13.7% (inactive). Besides, the compound was called inactive in [7]. Further, the Potency result in assay [15], in [9], in assay [10] and in assay [11] was “inactive” throughout. Besides, the max response in assay [8] (setting [18]) came to 21.9%; in [8] (setting [19]), 26.3%.

For `Cc1noc(C)c1-c1cc(Nc2ccccc2)ncn1`, the Potency was > 11.4 µM (inactive) in [1], 1.26 µM (active) in [12], > 46 µM (inactive) in assay [5] and > 46 µM (inactive) in assay [6]. Further, the values for the activity change, negative = inhibition in assay [2], in assay [3] and in assay [8] were -11.6% (inactive), -3.87% (inactive) and 4.92% (inactive), respectively. Also, the activity, negative = inhibition in assay [4] was -5.08% (inactive). Besides, the outcome in assay [7] was inactive. Besides, the max response in assay [8] (setting [18]) came to 15.2%; in assay [8] (setting [19]), 17.9%. The Potency entry in [9], in [10] and in assay [11] was “inactive” in each case.
